The structures appear in SMILES notation. Inconclusive results are not listed. Activity calls are given as the source filed them. Calls follow the shape of the dose curve; as a rule, active = well fitted inhibition curve with a large enough effect; inconclusive = small, poorly fitted or top-dose-only effect; inactive = flat fitted curve, though single readings scatter.

Test in all cases: qHTS profiling for inhibitors of Plasmodium falciparum proliferation (AID 504749); also: nearly all actives have a fitted effect of over 60% in size
What all share (conditions): P. falciparum in erythrocytes, SYBR Green DNA, 72 h; series mostly up to 28.7 µM
(qHTS replaces the single test concentration by a dilution series.)

For one assay, the system named is DIV14. The gist of the method: (§1)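 SYBR Green fluorescence (ex 485 nm, em 535 nm) reports parasite DNA after 72 h compound exposure of infected red cells at 0.3% parasitemia, 2.5% hematocrit; signal normalized to 0.29 uM artemisinin and vehicle wells.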
The subject of the next assay is DIV17. The gist of the method:
as §1

A further assay relates to DIV30. The essentials:
as §1

The subject of the next assay is ECU. The essentials:
as §1

A further assay relates to FAB9. The essentials:
as §1

The test system of the next assay is HB3. The essentials:
as §1

In a further assay the test system is ICS. The gist of the method:
as §1

The next assay concerns JCK. The gist of the method:
as §1

The subject of another assay is N140. The gist of the method:
as §1

The test system of a further assay is P94_40. The essentials: as §1
In the next assay the test system is PAD. The gist of the method: as §1
In a further assay the test system is PC15. The gist of the method:
as §1

A further assay deals with PC26. The gist of the method: as §1
The subject of a further assay is PC49. The gist of the method:
as §1

The next assay relates to TAB109. The gist of the method: as §1
Another assay deals with TAB113. The essentials: as §1
In a further assay the test system is Dd2. The essentials: as §1
The subject of another assay is GB4. The gist of the method: as §1
The next assay relates to P93_24. The essentials:
as §1

A further assay concerns SC27B. The essentials:
as §1
Potency is read from the fitted curve at half-maximal effect.

Turning to `CC(CN1c2ccccc2Sc2ccccc21)N(C)C` (centres undefined), the Potency result in the assay with DIV14, in the assay on DIV17, in the assay on DIV30, in the assay with ECU, in the assay with FAB9 and in the assay with HB3 was “inactive” each time. Moreover, the Potency entry in the assay on ICS, in the assay on JCK, in the assay with P94_40, in the assay on PAD, in the assay with PC15 and in the assay with PC26 was “inactive” throughout. For the same compound, the Potency entry with PC49, in the assay on TAB109 and in the assay on TAB113 was “inactive” in each case. Also, in the assay on N140, the Potency is 4.47 µM (active).
In the case of `CCCc1c(OCCCCc2nn[nH]n2)ccc(C(C)=O)c1O`, the Potency entry with DIV14, in the assay with DIV17, in the assay with DIV30, in the assay with Dd2, with ECU and in the assay with FAB9 was “inactive” each time. For the same compound, the Potency result in the assay with GB4, in the assay on HB3, in the assay on ICS, in the assay on JCK, in the assay with N140 and with P93_24 was “inactive” in each case. The Potency result in the assay with P94_40, in the assay with PAD, in the assay on PC15, with PC26, in the assay with SC27B and with TAB109 was “inactive” in each case. In addition, the Potency entry with TAB113 is “inactive”.
Consider `O=C1NC(=O)[C@@]2(CCOc3ccc(F)cc32)N1`, for which the Potency result with DIV14, in the assay on DIV17, in the assay with DIV30, with Dd2, in the assay with ECU and in the assay with FAB9 was “inactive” in each case. For the same compound, the Potency result with GB4, in the assay on HB3, in the assay with ICS, with JCK, in the assay on N140 and in the assay with P93_24 was “inactive” in each case. Further, the Potency entry with P94_40, in the assay with PAD, in the assay with PC15, with PC26, with PC49 and in the assay on SC27B was “inactive” in each case. In addition, the Potency entry in the assay on TAB109 and in the assay on TAB113 was “inactive” throughout.
For `O=C(O)[C@@H]1CSCN1`, the Potency result in the assay with DIV14, in the assay with DIV17, with DIV30, with Dd2, with ECU and with FAB9 was “inactive” each time. Moreover, the Potency result in the assay with GB4, in the assay with HB3, in the assay with ICS, in the assay on JCK, with N140 and with P93_24 was “inactive” throughout. In addition, the Potency entry in the assay with P94_40, in the assay on PAD, with PC15, in the assay with PC26, in the assay with PC49 and with SC27B was “inactive” in each case. Besides, the Potency result with TAB109 and with TAB113 was “inactive” in each case.
In the case of `O=C1O[C@H]([C@@H](O)CO)C(O)=C1O`, the Potency result in the assay on DIV14, in the assay with DIV17, in the assay on DIV30, in the assay with Dd2, with FAB9 and in the assay on GB4 was “inactive” in each case. Moreover, the Potency entry in the assay on HB3, in the assay on ICS, with JCK, with N140, in the assay with P93_24 and in the assay with P94_40 was “inactive” throughout. The Potency entry in the assay with PAD, in the assay on PC15, in the assay with PC26, with PC49, in the assay with SC27B and in the assay on TAB109 was “inactive” throughout. Moreover, the Potency result with TAB113 was “inactive”.
Consider `O=C(O)CC(O)C(=O)O` (centres undefined), for which the Potency result with DIV14, with DIV17, in the assay with DIV30, in the assay with Dd2, in the assay with ECU and in the assay with FAB9 was “inactive” throughout. Further, the Potency result in the assay on GB4, in the assay on HB3, in the assay with ICS, in the assay on JCK, in the assay with N140 and in the assay with P93_24 was “inactive” each time. Further, the Potency result in the assay on P94_40, with PAD, in the assay with PC15, in the assay with PC26, in the assay with PC49 and with SC27B was “inactive” each time. Further, the Potency result with TAB109 and in the assay on TAB113 was “inactive” throughout.
For the compound `CC1=C(CC(=O)O)c2cc(F)ccc2/C1=C\c1ccc(S(C)=O)cc1` (centres undefined), the Potency result in the assay on DIV14, in the assay with DIV17, in the assay on DIV30, in the assay on Dd2, in the assay on ECU and in the assay on FAB9 was “inactive” each time. Also, the Potency entry in the assay with GB4, in the assay on HB3, in the assay on JCK, in the assay on N140, with P93_24 and in the assay on P94_40 was “inactive” throughout. Also, the Potency entry in the assay on PAD, in the assay on PC15, with PC26, in the assay with PC49, in the assay on SC27B and in the assay with TAB109 was “inactive” in each case. The Potency result in the assay on TAB113 was “inactive”.
Turning to `O=C1c2c(O)cccc2Cc2cccc(O)c21`, the Potency entry in the assay with DIV14, in the assay with DIV17, with DIV30, in the assay with Dd2, with ECU and in the assay with FAB9 was “inactive” throughout. Also, the Potency entry in the assay on GB4, in the assay with HB3, in the assay on ICS, in the assay on JCK, with N140 and with P93_24 was “inactive” in each case. Moreover, the Potency entry with P94_40, in the assay on PAD, in the assay with PC15, in the assay with PC26, in the assay on PC49 and with SC27B was “inactive” throughout. Besides, the Potency result with TAB109 and in the assay with TAB113 was “inactive” each time.
As to `CCn1cc(C(=O)O)c(=O)c2cnc(N3CCNCC3)nc21`, the Potency result in the assay with DIV14, in the assay on DIV17, in the assay on DIV30, in the assay on Dd2, in the assay on ECU and in the assay on FAB9 was “inactive” each time. Also, the Potency entry in the assay on GB4, in the assay with HB3, in the assay with JCK, with N140, with P93_24 and in the assay with P94_40 was “inactive” in each case. The Potency entry in the assay with PAD, in the assay on PC15, in the assay with PC26, with PC49, in the assay on SC27B and in the assay with TAB109 was “inactive” throughout. Further, the Potency entry in the assay with TAB113 was “inactive”.
For the compound `CC12CCC(CC1)C(C)(C)O2`, the Potency result in the assay with DIV14, with DIV17, in the assay with DIV30, with Dd2, in the assay with ECU and in the assay on FAB9 was “inactive” throughout. In addition, the Potency result in the assay with GB4, in the assay with HB3, in the assay with ICS, in the assay with JCK, in the assay with N140 and in the assay on P93_24 was “inactive” throughout. Moreover, the Potency result with P94_40, with PAD, in the assay with PC15, with PC26, in the assay with PC49 and with SC27B was “inactive” each time. Moreover, the Potency result in the assay on TAB109 and in the assay with TAB113 was “inactive” in each case.
In the case of `Oc1cn2c(n1)Nc1ccc(Cl)c(Cl)c1C2`, the Potency result in the assay with DIV14, in the assay with DIV17, in the assay on DIV30, in the assay with Dd2, with ECU and in the assay on FAB9 was “inactive” throughout. Besides, the Potency entry in the assay with GB4, with HB3, with JCK, with N140, in the assay with P93_24 and in the assay on P94_40 was “inactive” in each case. In addition, the Potency entry in the assay with PAD, with PC15, with PC26, in the assay on PC49, in the assay with SC27B and in the assay with TAB109 was “inactive” in each case. Moreover, the Potency entry in the assay on TAB113 was “inactive”.
Consider `Nc1ncnc2c1ncn2[C@@H]1O[C@H](CO)[C@@H](O)[C@H]1O`, for which the Potency result in the assay on DIV14, with DIV17, in the assay with DIV30, in the assay on Dd2, with ECU and with FAB9 was “inactive” in each case. Besides, the Potency entry with GB4, in the assay on HB3, in the assay on ICS, in the assay with JCK, in the assay with N140 and in the assay with P94_40 was “inactive” throughout. Besides, the Potency result with PAD, with PC15, with PC26, in the assay on PC49, in the assay on SC27B and with TAB109 was “inactive” throughout. In addition, the Potency entry in the assay with TAB113 is “inactive”.
As to `CCC(=O)Nc1ccc(O)cc1`, the Potency result in the assay on DIV14, with DIV17, in the assay on DIV30, in the assay on Dd2, with ECU and in the assay on FAB9 was “inactive” in each case. Further, the Potency entry in the assay with GB4, in the assay on HB3, in the assay on ICS, with JCK, in the assay with N140 and with P93_24 was “inactive” throughout. For the same compound, the Potency result in the assay with P94_40, in the assay on PAD, with PC15, in the assay on PC26, in the assay on PC49 and in the assay on SC27B was “inactive” in each case. Besides, the Potency result with TAB109 and with TAB113 was “inactive” throughout.
On to `CC(C)(C)NCC(O)COc1ccc(NC(=O)NC2CCCCC2)cc1` (centres undefined), for which the Potency result with DIV14, with DIV17, in the assay with DIV30, in the assay with Dd2, in the assay on ECU and in the assay on FAB9 was “inactive” each time. The Potency result in the assay on GB4, with HB3, in the assay on ICS, with JCK, with N140 and in the assay with P93_24 was “inactive” throughout. The Potency entry with P94_40, in the assay on PAD, in the assay on PC15, in the assay on PC26, in the assay with PC49 and in the assay on SC27B was “inactive” in each case. Further, the Potency entry in the assay with TAB109 and with TAB113 was “inactive” throughout.
Take `CCCCOC(=O)c1ccc(O)cc1`: the Potency result in the assay with DIV14, in the assay with DIV17, with DIV30, in the assay on Dd2, in the assay on ECU and with FAB9 was “inactive” in each case. The Potency entry in the assay on GB4, with HB3, in the assay on JCK, in the assay with N140, in the assay on P93_24 and in the assay with P94_40 was “inactive” in each case. In addition, the Potency entry in the assay with PAD, with PC15, with PC26, in the assay with PC49, in the assay with SC27B and in the assay with TAB109 was “inactive” each time. For the same compound, the Potency entry with TAB113 was “inactive”.

Source of the values: PubChem BioAssay (NCATS).
